Compound activity deposited in PubChem by several laboratories.
aSyn UTR inh – MLPCN primary screen, SNCA 5' untranslated region; alpha-synuclein 5'UTR reporter, inhibitor activity; inhibition, % (tested at 7.5 µM); actives 0.82% (n = 300,000); AID 1813, 2009; in the data active = inhibition above about 60%; inconclusive = no clear call, values can overlap the other calls;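 note: H4 neuroglioblastoma cells stably carrying SNCA 5'UTR luciferase fusion; 0% = DMSO wells and 100% = positive control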
IEC-6 tox – cytotoxicity in IEC-6 intestinal epithelial cells, primary screen, cytotoxicity control for KLF5 inhibitor project, cell-based, luminescence | IEC-6 cytotoxicity, luminescence viability | inhibition, % at 5 µM | actives 0.78% (n = 290,000) | AID 1825, 2009; in the data active = inhibition above about 22%;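 note: 0% = plate median of test compound wells and 100% = cytotoxic reference compound wells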
KLF5 inhibitor – KLF5 expression inhibitors, primary screen, DLD-1 cells, luminescence | AID 1700, 2009 | DLD-1 KLF5 promoter-luciferase reporter | inhibition, % at 5 µM | actives 0.23% (n = 290,000);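 active = inhibition above a per-plate limit of that plate's mean compound inhibition plus 3 SD, cut at about 60% in these data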;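 note: 0% = DMSO wells and 100% = LY294002 at 200 µM; higher means less KLF5 promoter-driven luciferase light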
BaF3 tox – parental Ba/F3 cell viability inhibition, counter-screen for JAK2V617F inhibitor project, murine pro-B, CellTiter-Glo luminescence; CellTiter-Glo ATP luminescence; inhibition, % at 5.6 µM; actives 1.1% (n = 220,000); AID 1486, 2009;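 active = inhibition above a per-campaign cutoff, the mean inhibition of all tested compounds plus 3 SD, cut at about 27% in these data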;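 note: 0% = DMSO wells and 100% = JAK Inhibitor I control wells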
Ba/F3 V617F tox – reduced viability of JAK2V617F-dependent Ba/F3 cells, primary screen, JAK2V617F inhibitor project, cell-based, Ba/F3 EpoR-JAK2V617F, luminescence; actives 1.1% (n = 220,000); ATP luminescence; AID 1446, 2008; inhibition, % at 5.6 µM;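 active = inhibition above the campaign mean plus 3 SD over all tested compounds, cut at about 24% in these data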;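 note: cytokine-independent growth of Ba/F3 cells driven by EpoR plus mutant JAK2; 0% = DMSO-treated cells and 100% = JAK inhibitor I control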
APP transl inh – inhibitors of APP translation via 5'UTR reporter, primary screen, APP 5'UTR luciferase, SH-SY5Y cells; SH-SY5Y APP 5'UTR-luciferase reporter, luminescence; inhibition, % at 2 µM; actives 0.82% (n = 190,000);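 active = inhibition above a set limit, derived from the sample mean plus 3 SD, cut at about 45% in these data; inconclusive = one replicate passes the limit while the other fails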
Active calls of the source: *; ? = inconclusive; . = no result shown. Compounds with a hit are over-represented: about 2.2% of the library has one in this group of screens.

SMILES | aSyn UTR inh | IEC-6 tox | KLF5 inhibitor | BaF3 tox | Ba/F3 V617F tox | APP transl inh
CCOC(=O)/C(Sc1nc(-c2ccccc2)cc(-c2ccccc2)c1C#N)=C(\C)O | 9 | 1 | -18 | . | . | .
COC(=O)CCn1nnc(-c2ccc(C(C)C)cc2)n1 | 119* | -4 | 45 | 0 | -3 | 77*
CC1(C)CC(=O)C(CC2=C(O)CC(C)(C)CC2=O)C(=O)C1 | 27 | -3 | -41 | 2 | -4 | 53*
O=C(NCCC1CCCCN1S(=O)(=O)c1ccc(Cl)cc1)C(=O)NCc1ccncc1 (centres undefined) | 62* | . | . | . | . | .
COC(=O)c1cc(S(=O)(=O)N2c3ccccc3CC2C)cn1C (centres undefined) | 21 | -7 | -28 | . | . | .
Cc1ccc(/C=C2\SC(=S)N(CCCC(=O)Nc3cccnc3)C2=O)cc1 | 79* | -3 | 57 | . | . | .
COc1cccc2nc3cc(C)c(C)cc3nc12 | 41 | 14 | -126 | 29* | 29* | .
O=C(N/N=C/c1cccc2ccccc12)c1n[nH]c2c1CCCC2 | -22 | 2 | -18 | 9 | -2 | 74*
Cc1ccc(S(=O)(=O)N2CCN(C(=O)C3CC3C)CC2)c(C)c1 (centres undefined) | 8 | . | . | . | . | .
C/C=C/c1ccc(OCC(=O)OCc2csc(CC(=O)Nc3ccccc3C)n2)c(OC)c1 | 5 | -6 | -38 | . | . | .
CCC(C(=O)NCCN1CCOCC1)n1c2ccccc2c2nc(=O)cc(C)n21 (centres undefined) | 10 | -1 | -33 | . | . | .
Cc1ccc(S(=O)(=O)Nc2cc(-c3nn(C)c(=O)c4ccccc34)ccc2N2CCOCC2)cc1 | 78* | -2 | -24 | 3 | -4 | 28
CN1C(=O)C2C(c3ccc(N(C)C)cc3)NN(Cc3ccccc3)C2C1=O (centres undefined) | -26 | 1 | -26 | 10 | 1 | 13
CC(C)Cn1c2c(c(O)c(C(=O)Nc3nc4ccccc4s3)c1=O)CCCC2 | -22 | 2 | 2 | 2 | 0 | .
Cn1c(SC2=CS(=O)(=O)c3ccccc32)nc2ccccc21 | -29 | 21 | -14 | 65* | 89* | 72*
CC(=O)N1CCN(c2ccc(NC(=O)c3ccco3)cc2Cl)CC1 | -49 | 4 | -73 | . | . | .
Cc1onc(-c2ccccc2)c1C(=O)NC(=S)NNC(=O)c1ccccc1O | 63* | 1 | 22 | 84* | 101* | -8
COc1ccccc1N1CCN(Cc2ccc(O)c3ncccc23)CC1 | 77* | 1 | 10 | 37* | 42* | 90*
COc1ccc(CC(=O)Nc2ccc(OC)nc2)cc1 | 4 | -4 | -14 | 5 | -3 | -2
C=CCc1cc(OC)ccc1OCCN1CC(C)OC(C)C1 (centres undefined) | 24 | 0 | 6 | . | . | .
COc1ccc(N2C(=O)CC(Sc3nnc(-c4ccccc4)o3)C2=O)cc1 (centres undefined) | -3 | -3 | -19 | 6 | 0 | 46*
O=[N+]([O-])c1ccc(C[n+]2ccc(Cc3ccccc3)cc2)cc1 | 13 | -1 | -18 | 37* | 13 | -43
CC(=O)c1ccc(OCC(O)COc2ccc(C(C)=O)cc2)cc1 | 12 | 1 | -14 | 96* | 3 | 11
COc1cccc(NC(=O)C2CCCN(S(=O)(=O)c3cccc4cccnc34)C2)c1 (centres undefined) | 14 | -8 | -13 | 3 | 0 | -20
CCN(CC)CCN(Cc1cc2cc3c(cc2[nH]c1=O)OCO3)C(=S)NC | 7 | -6 | -27 | . | . | .
COc1ccc(-n2c(-c3ccc(Cl)cc3)c[n+]3c2CCc2ccccc2-3)cc1 | -15 | 10 | 0 | 69* | 84* | -8
N=c1c2c(n(Cc3ccc(F)cc3)c3c1CCC3)CCC2 | 45 | 1 | -11 | 65* | 49* | 4
O=C(C[n+]1cc(-c2ccccc2)n2c1CCC2)c1cccs1 | -3 | -10 | -40 | 39* | 26* | -10
O=c1c2ccccc2oc2cc(C#CC3(O)CCCCC3)ccc12 | 77* | . | . | . | . | .
Cc1cc(C(=O)CSc2nnc(N)s2)c(C)n1Cc1cccs1 | 69* | -1 | -82 | 0 | -1 | -136
